Results on 34 compounds are retold here after PubChem BioAssay AID651725 (National Center for Advancing Translational Sciences (NCATS), 2012).

The campaign covered roughly 360,000 compounds. About 2,000 (0.56%) were called active. About 2% were inconclusive and are not listed. Rule as the data show it: active = activity change below about -65%; inconclusive = mostly about -30% to -63%; inactive = weaker than that. The list comes from a sample in which actives are over-represented; it also holds similar structures and randomly drawn compounds.
% is scaled to controls: 0 for no effect and ±100 for the full control effect.

Sequence of Homeobox protein SIX1 (Homo sapiens) + Protein phosphatase EYA2 (Homo sapiens) (O00167 whole entry, looked up): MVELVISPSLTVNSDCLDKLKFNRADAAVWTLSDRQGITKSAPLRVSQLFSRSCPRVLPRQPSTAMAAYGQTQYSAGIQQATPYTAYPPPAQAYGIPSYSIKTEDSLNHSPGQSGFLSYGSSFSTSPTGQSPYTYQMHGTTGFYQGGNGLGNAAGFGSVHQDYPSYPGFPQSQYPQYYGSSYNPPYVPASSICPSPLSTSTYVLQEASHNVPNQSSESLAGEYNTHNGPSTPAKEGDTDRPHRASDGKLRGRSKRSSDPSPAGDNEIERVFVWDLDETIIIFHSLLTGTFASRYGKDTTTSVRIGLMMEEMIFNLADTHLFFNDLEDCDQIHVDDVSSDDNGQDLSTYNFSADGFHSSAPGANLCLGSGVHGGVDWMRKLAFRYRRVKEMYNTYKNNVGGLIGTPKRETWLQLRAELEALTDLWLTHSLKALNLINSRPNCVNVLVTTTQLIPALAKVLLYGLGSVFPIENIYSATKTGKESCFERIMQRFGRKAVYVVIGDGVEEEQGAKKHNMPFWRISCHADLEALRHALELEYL
Sequence of Homeobox protein SIX1 (Homo sapiens) + Protein phosphatase EYA2 (Homo sapiens) (Q15475 whole entry, looked up): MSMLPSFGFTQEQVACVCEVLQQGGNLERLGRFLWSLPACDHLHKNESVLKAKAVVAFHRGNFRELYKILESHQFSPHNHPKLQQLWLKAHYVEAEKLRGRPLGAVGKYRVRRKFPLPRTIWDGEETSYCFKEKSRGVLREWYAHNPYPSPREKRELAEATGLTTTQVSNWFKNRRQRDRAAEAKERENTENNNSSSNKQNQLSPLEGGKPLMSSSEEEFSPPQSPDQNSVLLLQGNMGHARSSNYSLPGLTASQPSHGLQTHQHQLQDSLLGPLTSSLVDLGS

The target in the assay is Homeobox protein SIX1 (Homo sapiens) + Protein phosphatase EYA2 (Homo sapiens) (UniProt Q15475+O00167). Description: qHTS Assay for Inhibitors of the Six1/Eya2 Interaction. Conditions: AlphaScreen GST-Six1/His-Eya2 binding, biochemical; stronger effect = lower value. An outline of the steps:
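GST-Six1 + His-Eya2 (5X stock: 250/500 nM); Tris pH 8.0, 300 mM NaCl, 0.05% BSA, 0.02% Tween 20; GSH donor/Ni acceptor beads; 1 h 37 °C dark; AlphaScreen readout.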
For `Cc1c(NS(=O)(=O)c2ccc(NC3CCCC3)c([N+](=O)[O-])c2)c(=O)n(-c2ccccc2)n1C`, the activity change is -0.483% (inactive).

For the compound `CN1C(c2ccc(F)cc2)=CS/C1=C(/C#N)c1nnc2n1-c1ccccc1SC2`, the activity change was -14.2% (inactive).

For `Cc1cc(Br)cn2c(Cc3ccccc3C(F)(F)F)c(C3CCCCC3)nc12`, the activity change was 11.6% (inactive).

`COc1ccc2c(c1)c(=Cc1ccc(N(C)C)cc1)c1cc(-c3ccccc3)[n+](C)n12`: the activity change was -69.4% (active).

Consider `O=C(NCc1ccccc1Cl)C1CCC(CNc2c(N3CCCCC3)c(=O)c2=O)CC1` (centres undefined), for which the activity change is 5.37% (inactive).

Turning to `CCc1c(-c2ccc(F)cc2)ncn1Cc1cccc(-c2ccccc2)c1`, the activity change is -29.6% (inactive).

`Cc1cccn2c(=O)c3cc(C(=O)NCCN4CCOCC4)c(=N)n(Cc4cccnc4)c3nc12`: the activity change is -20.8% (inactive).

`O=C(Nc1ccccc1)Oc1cccc2cccnc12`: the activity change is -91.9% (active).

For `CC(C)(C)C(=O)CSc1nc2ccccc2o1`, the activity change was 10% (inactive).

For the compound `CCOc1ccc(N/C(N)=N/c2nc(C)c(C)c(=O)[nH]2)cc1`, the activity change is 1.12% (inactive).

With `COc1ccc(COC[C@H](CC(C)C)N2CCN(C(=O)c3cccc(C(F)(F)F)c3)CCC2=O)cc1`, the activity change was 9.97% (inactive).

Regarding `CSCCC(C(=O)NC(C)(C)C)n1c(-c2ccccc2)nc2ccccc21` (centres undefined), the activity change is 7.41% (inactive).

With `Cc1ccc(CNC(=O)CCCNC(=O)c2ccc(Cl)cc2)n1C`, the activity change was -7.14% (inactive).

With `Cc1cc(OCc2cc(C(=O)NCc3cc(C(C)C)no3)no2)cc(C)c1Cl`, the activity change is 14% (inactive).

Regarding `O=C(O)C1C2CC2CN1C(=O)c1ccc(Cl)cc1Cl` (centres undefined), the activity change is 2.75% (inactive).

On to `O=C(NCCc1ccco1)c1nn(Cc2ccccc2)c(=O)c2ccccc12`, for which the activity change was -4.25% (inactive).

For the compound `CC1Cc2[nH][nH]c(=O)c2C(C2CC2)O1` (centres undefined), the activity change was -3.07% (inactive).

Turning to `CC1CCN(S(=O)(=O)c2ccc3[nH]c(=O)ccc3c2)CC1`, the activity change is -0.516% (inactive).

Take `CCCCCCCCN1C(=O)[C@H](CC(=O)NCC23CC4CC(CC(C4)C2)C3)C[C@@]2(C(=O)OC)CCCCC=C12`: the activity change was -0.139% (inactive).

Consider `CCOC(=O)c1c(C)oc2ccc(OCC(=O)N(CC)CC)cc12`, for which the activity change was -68.9% (active).

On to `O=C(CCC(=O)N/N=C/c1ccc(Br)o1)N/N=C/c1ccc(Br)o1`, for which the activity change was 0.575% (inactive).

Turning to `Cc1cc([N+](=O)[O-])c(=O)[nH]c1C`, the activity change was 4.44% (inactive).

With `COC(=O)c1ccc(NC(=O)CSc2nc(N)c(NC(=O)c3ccc(Br)o3)c(=O)[nH]2)cc1`, the activity change is -66.4% (active).

In the case of `CCOc1cc(N2CCOCC2)c(OCC)cc1NC(=O)COc1cccc2cccnc12`, the activity change was -66.8% (active).

As for `COc1ccccc1C(=O)NCCC(=O)N(C)Cc1cccnc1`, the activity change is 6.46% (inactive).

`Cc1nn(C)cc1C(=O)NNC(=S)Nc1ccc(Cl)cc1`: the activity change was 0.473% (inactive).

As to `O=C1OCCOC2CCCc3oc(-c4ccccc4)c1c32` (centres undefined), the activity change was -10.5% (inactive).

For `O=C(Oc1ccc(C(=S)N2CCOCC2)cc1)c1ccc(F)cc1`, the activity change is -91.7% (active).

On to `O=C1COc2ccc(S(=O)(=O)NCCc3ccc(Cl)cc3)cc2N1`, for which the activity change is 6.96% (inactive).

With `Cc1cc(NC(=O)CSc2ncc(C(F)(F)F)cc2Cl)no1`, the activity change is 1.15% (inactive).

For `COc1ccccc1Cc1c(-c2ccc(Cl)cc2)nc2c3ccccc3ccn12`, the activity change was 9.04% (inactive).

For the compound `COc1ccc(NC(=O)CCNC(=O)Cn2cnc3sc4c(c3c2=O)CCCC4)cc1OC`, the activity change was -2.73% (inactive).

Take `O=S1(=O)CCN(Cc2ccccc2)CC1`: the activity change was -0.459% (inactive).

Turning to `CCC(C(=O)NCc1ccccc1)n1c(Cc2cc(F)cc(F)c2)nc2ccccc21` (centres undefined), the activity change was -0.68% (inactive).
